From PubChem BioAssay (NCATS)
Where “and” joins values, the source holds several entries; their conditions need not be identical. Equal entries are not always repeated. Records with an inconclusive call do not appear. Entries that show only a call come without a potency. Unmarked numbers belong to inactive results. Calls of active or inactive are those of the source. Calls come from the whole dose curve; as a rule, active = well fitted curve in the direction sought with a large enough effect; inconclusive = small, poorly fitted or top-dose-only effect, or another doubt; inactive = no such curve, though single readings can be large; an effect the other way counts as inactive or inconclusive.

Experiments:
[1] = molecular target: Cytochrome P450 3A7 (Homo sapiens) (UniProt P24462); test: Cytochrome P450 family 3 subfamily A member 7 (CYP3A7) small molecule antagonists: luciferase biochemical qHTS assay (AID 1963596); note: nearly all actives have a fitted effect of over 40% in size
Chain of Cytochrome P450 3A7 (Homo sapiens) (P24462 whole entry, looked up): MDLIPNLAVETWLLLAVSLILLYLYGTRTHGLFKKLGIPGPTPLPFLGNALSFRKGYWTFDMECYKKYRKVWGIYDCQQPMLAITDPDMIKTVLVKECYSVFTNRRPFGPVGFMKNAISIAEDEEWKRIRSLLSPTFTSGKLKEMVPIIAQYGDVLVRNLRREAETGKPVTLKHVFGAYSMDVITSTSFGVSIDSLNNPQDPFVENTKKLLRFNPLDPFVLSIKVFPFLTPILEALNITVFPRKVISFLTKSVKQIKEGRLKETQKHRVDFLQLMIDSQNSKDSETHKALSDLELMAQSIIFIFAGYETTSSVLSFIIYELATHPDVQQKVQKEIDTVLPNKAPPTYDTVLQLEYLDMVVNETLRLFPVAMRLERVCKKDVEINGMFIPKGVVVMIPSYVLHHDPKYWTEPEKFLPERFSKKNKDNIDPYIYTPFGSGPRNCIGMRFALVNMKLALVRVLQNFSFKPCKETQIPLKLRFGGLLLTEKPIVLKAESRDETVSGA
Procedure, shortened: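 Luminescence from luciferin released by CYP3A7 from a proluciferin substrate, read 20 min after detection reagent. Compound and enzyme-substrate mix sat 10 min before NADPH regeneration solution; reaction ran 1 h at room temperature.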

[2] = Viability qHTS for spleen associated tyrosine kinase inhibitor (SYKi) naive MV4-11 cells (AID 1963823); note: nearly all actives have a fitted effect of over 40% in size; note: potency is the fitted concentration of half-maximal effect
Procedure, shortened: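 Cells: MV4-11, SYK inhibitor naive, 500 per well. Treatment: library compounds, 72 hr, 37 C, 5% CO2. Read-out: CellTiter-Glo luminescence after 10 min RT.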

[3] = Cellular viability qHTS for adrenocortical cancer (ACC) cell line SW-13 (AID 1963989); conditions: SW-13 ACC cells viability, CellTiter-Glo, 48 h; activity (max response): stronger effect = lower value; note: nearly all actives have a fitted effect of over 65% in size; note: potency is the fitted concentration of half-maximal effect;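 for activity (max response): cells grown in serum-free medium with ITS supplement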
Procedure, shortened: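 Here, serum-free SW-13 cultures were dosed up to 46 uM. Following 48 h, ATP-dependent luminescence (CellTiter-Glo) reported viable cells, and logistic modeling produced IC50 values.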

[4] = Cellular viability qHTS for adrenocortical cancer (ACC) cell line NCI-H295R (AID 1963990); note: nearly all actives have a fitted effect of over 60% in size; note: potency is the fitted concentration of half-maximal effect
Procedure, shortened: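 Viability of NCI-H295R after 48 h of treatment (final up to 46 uM) measured through cellular ATP luminescence.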

[5] = Viability qHTS for spleen associated tyrosine kinase inhibitor (SYKi) drug resistant MV4-11 cells (AID 1963824); note: nearly all actives have a fitted effect of over 35% in size; note: potency is the fitted concentration of half-maximal effect
Procedure, shortened: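 SYK inhibitor-resistant MV4-11 AML cells, 500 per well, added to predispensed compounds and incubated 72 hr at 37 C, 5% CO2. Viability measured by CellTiter-Glo luminescence after 10 min at room temperature.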

| SMILES | Potency [1] | Potency [2] | activity (max response) [3] [%] | Potency [4] | Potency [3] | Potency [5] |
| --- | --- | --- | --- | --- | --- | --- |
| N[C@H]1C(O)O[C@H](CO)[C@@H](O)[C@@H]1O (stereo partly specified) | inactive | inactive | -3.76 | inactive |  |  |
| CCOC(=O)c1ccc(NC(=O)CN2CCCCC2)cc1 | inactive | inactive | -5.52 | inactive |  |  |
| CC(C)c1c2cc(-c3ccnc(NC4CCC(NC5CCOCC5)CC4)n3)ccc2nn1C (stereo unspecified) | inactive | 130 nM (active) and 105 nM (active) |  | 0.447 µM (active) | 0.282 µM (active) |  |
| CCCCCCCCOc1ccc(C(=O)c2ccccc2)c(O)c1 | inactive | inactive | 12.8 | inactive |  |  |
| CCCCOC(=O)CCCCCCCCC(=O)OCCCC | inactive | inactive | 11.1 | inactive |  |  |
| CC1(C)O[C@@H]2[C@@H](CO[C@@]3(COS(N)(=O)=O)OC(C)(C)O[C@@H]23)O1 | inactive | inactive | 9.55 | inactive |  |  |
| COC(=O)c1ccc2c(c1)nc(NC(=O)c1ccccc1)n2CCCc1ccccc1 | inactive |  |  |  |  | inactive |
| OC[C@H]1O[C@H](O[C@]2(CCl)O[C@H](CCl)[C@@H](O)[C@@H]2O)[C@H](O)[C@@H](O)[C@H]1Cl | inactive | inactive |  | inactive |  |  |
| NC(N)=NC(N)=NCCc1ccccc1 | inactive | 11.8 µM (active) | -8.99 | inactive |  |  |
| Cc1cccc(C)c1OCC(C)N (stereo unspecified) | inactive | inactive | 2.1 | inactive |  |  |
| CN1CCN(c2nc(-c3ccc(C(=O)NC4(C(=O)NCC#N)CCCCC4)cc3)cs2)CC1 | inactive |  |  |  |  | inactive |
| FC(F)(F)c1ccccc1-c1cc(C(F)(F)F)c2nc(C3=NOC4(CCCCC4)C3)[nH]c2c1 | inactive |  |  |  |  | 16.4 µM (active) |
